# Source: the supplement of paper PMC8728848
# Only a selection was taken, and the strongest signals are over-represented in it overall.
# B1: CrataBL (Crataeva tapia), C0HJA4 (protein)
# chain: AILTGVPYYILPSTSRAGFSPDNLRKNTSQLSCPLDLITQLRFPRRIGVPVIFTPQNSSLKVVPLSHNLNIHTCSDLWFCPESKIWTVKSSLTHGGSVVTTGGTFRSLGSWFRIERHGDSYKLVHCPRGSTPCRDVGIETVGGGGRRYLAPRDRPLAVRFTRASG
# What was measured:
# Experiment in all cases: glycan array binding signal (z-score within array); higher = stronger binding
# Conditions in all cases: glycan notation: IUPAC condensed, linker removed
# [1] = target: Fuc(a1-2)Gal(b1-3)GlcNAc(b1-3)GalNAc
# Procedure, shortened: (§1)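 Columns mapping to the same glycan were averaged after glycan names were converted to IUPAC-condensed notation. The data come from 3228 arrays in the Consortium for Functional Glycomics database, limited to those with an available protein sequence. Binding is reported as a within-array Z-score averaged across arrays of one protein sequence and across linkers.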
# [2] = target: Fuc(a1-2)Gal(b1-4)GlcNAc
# Procedure, shortened: as §1
# [3] = target: Fuc(a1-2)Gal(b1-4)GlcNAc(b1-3)Gal(b1-4)GlcNAc
# Procedure, shortened: as §1
# [4] = target: Fuc(a1-2)Gal6S(b1-3)GlcNAc6S
# Procedure, shortened: as §1
# [5] = target: Fuc(a1-2)[Gal(a1-3)]Gal(b1-4)[Fuc(a1-3)]GlcNAc(b1-3)GalNAc
# Procedure, shortened: as §1
# [6] = target: Fuc(a1-2)[GalNAc(a1-3)]Gal(b1-4)GlcNAc(b1-2)Man
# Procedure, shortened: as §1
# [7] = target: Fuc(a1-3)[Gal(b1-4)]GlcNAc(b1-2)Man(a1-3)[Fuc(a1-3)[Gal(b1-4)]GlcNAc(b1-2)Man(a1-6)]Man(b1-4)GlcNAc(b1-4)GlcNAc
# Procedure, shortened: as §1
# [8] = target: Fuc(a1-3)[Gal(b1-4)]GlcNAc(b1-6)[Gal(b1-3)GlcNAc(b1-3)]Gal(b1-4)Glc
# Procedure, shortened: as §1
# [9] = target: Fuc(a1-3)[GalNAc(b1-4)]GlcNAc6S
# Procedure, shortened: as §1
# [10] = target: Gal(a1-3)Gal(b1-3)GlcNAc(b1-3)GalNAc
# Procedure, shortened: as §1
# [11] = target: Gal(a1-3)Gal(b1-4)Glc
# Procedure, shortened: as §1
# [12] = target: Gal(a1-4)Gal(b1-3)GlcNAc(b1-2)Man(a1-3)[Gal(a1-4)Gal(b1-3)GlcNAc(b1-2)Man(a1-6)]Man(b1-4)GlcNAc(b1-4)GlcNAc
# Procedure, shortened: as §1
# [13] = target: Gal(b1-3)GlcNAc(b1-2)Man
# Procedure, shortened: as §1
# [14] = target: Gal(b1-3)[Fuc(a1-4)]GlcNAc(b1-3)Gal(b1-3)[Fuc(a1-4)]GlcNAc
# Procedure, shortened: as §1
# [15] = target: Gal(b1-3)[Neu5Ac(b2-6)]GalNAc
# Procedure, shortened: as §1
# [16] = target: Gal(b1-4)GlcNAc(b1-2)Man(a1-3)[Gal(b1-4)GlcNAc(b1-2)Man(a1-6)][GlcNAc(b1-4)]Man(b1-4)GlcNAc(b1-4)[Fuc(a1-6)]GlcNAc
# Procedure, shortened: as §1
# [17] = target: Gal(b1-4)GlcNAc(b1-2)[Gal(b1-4)GlcNAc(b1-4)]Man(a1-3)[GlcNAc(b1-4)][Gal(b1-4)GlcNAc(b1-2)Man(a1-6)]Man(b1-4)GlcNAc(b1-4)GlcNAc
# Procedure, shortened: as §1
# [18] = target: Gal(b1-4)GlcNAc(b1-3)Gal(b1-4)GlcNAc(b1-2)Man(a1-3)[Gal(b1-4)GlcNAc(b1-3)Gal(b1-4)GlcNAc(b1-2)Man(a1-6)]Man(b1-4)GlcNAc(b1-4)[Fuc(a1-6)]GlcNAc
# Procedure, shortened: as §1
# [19] = target: Gal(b1-4)GlcNAc(b1-3)Gal(b1-4)GlcNAc(b1-3)Gal(b1-4)GlcNAc(b1-3)Gal(b1-4)GlcNAc(b1-3)Gal(b1-4)GlcNAc(b1-2)Man(a1-3)[Gal(b1-4)GlcNAc(b1-3)Gal(b1-4)GlcNAc(b1-3)Gal(b1-4)GlcNAc(b1-3)Gal(b1-4)GlcNAc(b1-3)Gal(b1-4)GlcNAc(b1-2)Man(a1-6)]Man(b1-4)GlcNAc(b1-4)GlcNAc
# Procedure, shortened: as §1
# [20] = target: Gal(b1-4)GlcNAc(b1-3)Gal(b1-4)GlcNAc(b1-3)Gal(b1-4)GlcNAc(b1-3)Gal(b1-4)GlcNAc(b1-3)Gal(b1-4)GlcNAc(b1-2)Man(a1-3)[Gal(b1-4)GlcNAc(b1-3)Gal(b1-4)GlcNAc(b1-3)Gal(b1-4)GlcNAc(b1-3)Gal(b1-4)GlcNAc(b1-3)Gal(b1-4)GlcNAc(b1-2)Man(a1-6)]Man(b1-4)GlcNAc(b1-4)[Fuc(a1-6)]GlcNAc
# Procedure, shortened: as §1
# [21] = target: Gal(b1-4)GlcNAc(b1-6)[Gal(b1-4)GlcNAc(b1-3)]GalNAc
# Procedure, shortened: as §1
# [22] = target: Gal3S(b1-4)GlcNAc
# Procedure, shortened: as §1
# [23] = target: Gal3S(b1-4)[Fuc(a1-3)]GlcNAc6S
# Procedure, shortened: as §1
# [24] = target: Gal3S4S(b1-4)GlcNAc
# Procedure, shortened: as §1
# [25] = target: Gal3S6S(b1-4)GlcNAc
# Procedure, shortened: as §1
# [26] = target: Gal3S6S(b1-4)GlcNAc6S
# Procedure, shortened: as §1
# [27] = target: Gal6S(b1-3)GlcNAc6S
# Procedure, shortened: as §1
# [28] = target: Gal6S(b1-4)Glc6S
# Procedure, shortened: as §1
# [29] = target: Gal6S(b1-4)GlcNAc6S
# Procedure, shortened: as §1
# [30] = target: GalNAc3S(b1-4)[Fuc(a1-3)]GlcNAc
# Procedure, shortened: as §1
# [31] = target: GalNAc4S6S(b1-4)GlcNAc
# Procedure, shortened: as §1
# [32] = target: GlcNAc(a1-4)Gal(b1-3)GlcNAc
# Procedure, shortened: as §1
# [33] = target: GlcNAc(b1-2)Man(a1-3)[GlcNAc(b1-4)][GlcNAc(b1-2)Man(a1-6)]Man(b1-4)GlcNAc(b1-4)GlcNAc
# Procedure, shortened: as §1
# [34] = target: GlcNAc(b1-3)Gal(b1-4)GlcNAc(b1-3)Gal(b1-4)GlcNAc(b1-2)Man(a1-3)[GlcNAc(b1-3)Gal(b1-4)GlcNAc(b1-3)Gal(b1-4)GlcNAc(b1-2)Man(a1-6)]Man(b1-4)GlcNAc(b1-4)[Fuc(a1-6)]GlcNAc
# Procedure, shortened: as §1
# [35] = target: GlcNAc(b1-4)GlcNAc(b1-4)GlcNAc(b1-4)GlcNAc(b1-4)GlcNAc
# Procedure, shortened: as §1
# [36] = target: GlcNAc(b1-4)[GlcNAc(b1-6)]GalNAc
# Procedure, shortened: as §1
# [37] = target: Kdn(a2-3)Gal(b1-3)GalNAc
# Procedure, shortened: as §1
# [38] = target: Kdn(a2-3)Gal(b1-4)Glc
# Procedure, shortened: as §1
# [39] = target: Man(a1-2)Man(a1-3)Man
# Procedure, shortened: as §1
# [40] = target: Neu5Ac(a2-3)Gal(b1-3)GalNAc
# Procedure, shortened: as §1
# [41] = target: Neu5Ac(a2-3)Gal(b1-3)GlcNAc(b1-4)Gal(b1-4)Glc
# Procedure, shortened: as §1
# [42] = target: Neu5Ac(a2-3)Gal(b1-4)GlcNAc(b1-2)[Neu5Ac(a2-3)Gal(b1-4)GlcNAc(b1-6)]Man(a1-6)[Neu5Ac(a2-3)Gal(b1-4)GlcNAc(b1-2)Man(a1-3)][GlcNAc(b1-4)]Man(b1-4)GlcNAc(b1-4)GlcNAc
# Procedure, shortened: as §1
# [43] = target: Neu5Ac(a2-3)Gal(b1-4)GlcNAc(b1-3)Gal(b1-4)GlcNAc(b1-3)Gal(b1-4)GlcNAc
# Procedure, shortened: as §1
# [44] = target: Neu5Ac(a2-3)Gal(b1-4)GlcNAc(b1-3)Gal(b1-4)GlcNAc(b1-3)Gal(b1-4)GlcNAc(b1-2)Man(a1-3)[Neu5Ac(a2-3)Gal(b1-4)GlcNAc(b1-3)Gal(b1-4)GlcNAc(b1-3)Gal(b1-4)GlcNAc(b1-2)Man(a1-6)]GalNAc
# Procedure, shortened: as §1
# [45] = target: Neu5Ac(a2-3)Gal(b1-4)GlcNAc(b1-3)[Neu5Ac(a2-3)Gal(b1-4)GlcNAc(b1-6)]GalNAc
# Procedure, shortened: as §1
# [46] = target: Neu5Ac(a2-3)Gal(b1-4)GlcNAc6S
# Procedure, shortened: as §1
# [47] = target: Neu5Ac(a2-3)Gal(b1-4)[Fuc(a1-3)]GlcNAc(b1-3)Gal
# Procedure, shortened: as §1
# [48] = target: Neu5Ac(a2-3)Gal(b1-4)[Fuc(a1-3)]GlcNAc(b1-3)Gal(b1-4)[Fuc(a1-3)]GlcNAc(b1-3)Gal(b1-4)[Fuc(a1-3)]GlcNAc
# Procedure, shortened: as §1
# [49] = target: Neu5Ac(a2-6)Gal(b1-4)GlcNAc(b1-2)Man(a1-6)[Gal(b1-4)GlcNAc(b1-2)Man(a1-3)]Man(b1-4)GlcNAc(b1-4)GlcNAc
# Procedure, shortened: as §1
# [50] = target: Neu5Ac(a2-8)Neu5Ac(a2-3)[GalNAc(b1-4)]Gal(b1-4)Glc
# Procedure, shortened: as §1
# [51] = target: Neu5Ac(b2-6)Gal(b1-4)GlcNAc
# Procedure, shortened: as §1
binder,measurement,setting,value
B1,glycan array binding signal (z-score),[1],-0.444
same,glycan array binding signal (z-score),[2],-0.486
same,glycan array binding signal (z-score),[3],-0.497
same,glycan array binding signal (z-score),[4],5.81
same,glycan array binding signal (z-score),[5],-0.054
same,glycan array binding signal (z-score),[6],-0.507
same,glycan array binding signal (z-score),[7],-0.41
same,glycan array binding signal (z-score),[8],-0.443
same,glycan array binding signal (z-score),[9],0.386
same,glycan array binding signal (z-score),[10],-0.383
same,glycan array binding signal (z-score),[11],-0.243
same,glycan array binding signal (z-score),[12],-0.451
same,glycan array binding signal (z-score),[13],-0.207
same,glycan array binding signal (z-score),[14],-0.412
same,glycan array binding signal (z-score),[15],-0.333
same,glycan array binding signal (z-score),[16],-0.533
same,glycan array binding signal (z-score),[17],-0.465
same,glycan array binding signal (z-score),[18],-0.376
same,glycan array binding signal (z-score),[19],-0.247
same,glycan array binding signal (z-score),[20],-0.276
same,glycan array binding signal (z-score),[21],-0.237
same,glycan array binding signal (z-score),[22],-0.021
same,glycan array binding signal (z-score),[23],5.22
same,glycan array binding signal (z-score),[24],2.38
same,glycan array binding signal (z-score),[25],3.14
same,glycan array binding signal (z-score),[26],11.7
same,glycan array binding signal (z-score),[27],6.61
same,glycan array binding signal (z-score),[28],2.96
same,glycan array binding signal (z-score),[29],5.29
same,glycan array binding signal (z-score),[30],0.423
same,glycan array binding signal (z-score),[31],5.23
same,glycan array binding signal (z-score),[32],-0.374
same,glycan array binding signal (z-score),[33],-0.23
same,glycan array binding signal (z-score),[34],-0.076
same,glycan array binding signal (z-score),[35],-0.186
same,glycan array binding signal (z-score),[36],-0.434
same,glycan array binding signal (z-score),[37],0.64
same,glycan array binding signal (z-score),[38],0.084
same,glycan array binding signal (z-score),[39],-0.472
same,glycan array binding signal (z-score),[40],0.131
same,glycan array binding signal (z-score),[41],-0.112
same,glycan array binding signal (z-score),[42],-0.386
same,glycan array binding signal (z-score),[43],-0.389
same,glycan array binding signal (z-score),[44],2.17
same,glycan array binding signal (z-score),[45],0.163
same,glycan array binding signal (z-score),[46],2.07
same,glycan array binding signal (z-score),[47],-0.448
same,glycan array binding signal (z-score),[48],-0.51
same,glycan array binding signal (z-score),[49],0.067
same,glycan array binding signal (z-score),[50],0.475
same,glycan array binding signal (z-score),[51],-0.387
